Records with an inconclusive call do not appear. Activity calls are given as the source filed them. Calls follow the shape of the dose curve; as a rule, active = well fitted curve in the direction sought with a large enough effect; inconclusive = small, poorly fitted or top-dose-only effect, or another doubt; inactive = no such curve, though single readings can be large or run the other way.

These results are taken from PubChem BioAssay (NCATS).

Sequence of Nuclear receptor subfamily 1 group I member 3 (Homo sapiens) (Q14994 whole entry, looked up): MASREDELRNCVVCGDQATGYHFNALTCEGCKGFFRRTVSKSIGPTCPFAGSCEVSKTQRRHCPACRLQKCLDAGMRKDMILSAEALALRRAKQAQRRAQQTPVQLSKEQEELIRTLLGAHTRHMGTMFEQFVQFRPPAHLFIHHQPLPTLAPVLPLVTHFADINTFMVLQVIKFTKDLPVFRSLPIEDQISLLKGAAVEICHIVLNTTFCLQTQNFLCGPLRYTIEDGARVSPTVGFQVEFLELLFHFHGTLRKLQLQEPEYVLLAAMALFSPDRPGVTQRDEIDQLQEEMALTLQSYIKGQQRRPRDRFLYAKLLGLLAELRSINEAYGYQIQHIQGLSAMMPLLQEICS

For this test, the target named is Nuclear receptor subfamily 1 group I member 3 (Homo sapiens) (UniProt Q14994). Briefly: Primary qHTS for antagonist of constitutive androstane receptor (CAR) against the NCATS DSHEA and TCM libraries (AID 1794836).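 Also: HepG2 cells stably expressing hCAR with CYP2B6 luciferase reporter stimulated by CITCO.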 The following applies: CAR reporter cell assay, antagonist mode, luciferase; series mostly up to 40 µM. The source says:
Assay Development and Screening Technology Laboratory (ADST)
National Center for Advancing Translational Sciences (NCATS), Rockville, MD
National Institute of Health (NIH), Bethesda, Maryland
Dietary Supplements and Natural Products have minor oversight of their safety and efficacy. We assembled a collection of Dietary Supplements and Natural Products (DSNP) as well as Traditional Chinese Medicinal (TCM) Plant extracts, which were screened against an in vitro panel of assays, including a liver cytochrome p450 enzyme panel, CAR/PXR signaling pathways, and P-gp transporter assays, to assess their activity. This pipeline facilitated the interrogation of Natural Product-Drug Interaction (NaPDI) through prominent metabolizing pathways. In addition, we compared the activity profiles of the DSNP/TCM substances with those of an approved drug collection. Many of the approved drugs have well-annotated mechanisms of action (MOA) while the MOAs for most of the DSNP and TCM samples remain unknown. Based on the premise that compounds with similar activity profiles tend to share similar targets or MOA, we clustered the library activity profiles to identify overlap with the NCATS Pharmaceutical Collection to predict the MOAs of the DSNP/TCM substances. Overall, we highlight four significant bioactivity profiles (measured by p-values) as examples of this prediction.
To this end, we profiled both collections for potential CAR and/or PXR activity, employing a previously published 1536-well qHTS assay.
PROTOCOL TABLE (as described by Inglese J, Shamu CE and Guy RK. 2007)
SEQUENCE No. (e.g., 1, 2, 3, etc.); […] (e.g., Cells, Incubation, Reagent, etc.); VALUE; DESCRIPTION.
1; Cells; 4 uL; 1536-well white Greiner assay plate.
2; Incubation; 5 hours; 37C, 95% humidity, 5% CO2.
3; Compounds; 23 nL; Kalypsis pin tool (Wako USA) equipped with 1536-well pin head to transfer to the assay plates.
4; Reagent; 1 uL; 48 uM CITCO (final concentration).
5; Incubation; 24 hours; 37C, 5% CO2.
6; Detection Reagent 1; 1 uL; CellTiter-Fluor (Promega).
7; Incubation; 1 hour; 37C, 5% CO2.
8; Detector 1; Fluorescence intensity; ViewLux plate reader (excitation 405 nm, emission 540 nm).
9; Detection Reagent 2; 4 uL; ONE-Glo Luciferase reagent (Promega).
10; Incubation; 30 min; room temperature.
11; Detector 2; Luminescence intensity; ViewLux.
NOTES (numbers refer to Sequence numbers above)
1. 4 uL of HepG2-CYP2B6-hCAR cells at 6.25 x 10^5 cells/mL (2,500 cells/well) were dispensed using a Multidrop Combi dispenser in tissue culture-treated 1536-well white assay plates (Greiner Bio-One) in the same culture media, without geneticin and blasticidin included.
2. Plates were incubated for 5 hours at 37C, 95% humidity, and 5% CO2 to allow for cell attachment.
3. Compounds (final concentrations of most substances ranged from 15.6 nM to 31.9 uM), positive control (for antagonist mode: PK11195 with a final concentration range 2.8 nM to 92 uM), and toxicity control tetraoctyl ammonium bromide (final concentration of 92 uM) were transferred (23 nL) via pintool (Wako Automation).
4. After compound transfer, plates were dispensed with 1 uL of the known hCAR agonist 6-(4-Chlorophenyl)imidazo[2,1-b][1,3]thiazole-5-carbaldehyde O-(3,4-dichlorobenzyl)oxime (CITCO, final concentration of 48 uM) in the antagonist mode using a BioRAPTR FRDTM.
6. 1 uL of CellTiter-Fluor (Promega, Madison, Wisconsin) was added using a BioRAPTR FRDTM.
8. Fluorescence intensity (Ex/Em = 405 nm/540 nm) is obtained using the ViewLux plate reader to determine cell viability.
9. 4 uL of ONE-Glo Luciferase reagent (Promega) was added to each well using the BioRAPTR FRDTM,
10. Luminescence intensity is read using the ViewLux detector.
For `COc1ccc2cc3[n+](cc2c1OC)CCc1cc2c(cc1-3)OCO2`, the compound was classed as inactive.

Turning to `C/C=C/c1ccc(OC)cc1`, the call was inactive.

As for `OC[C@H]1O[C@@H](OCCc2ccc(O)cc2)[C@H](O)[C@@H](O)[C@H]1O`, the call was inactive.

With `Oc1ccc(/C=C/c2cc(O)cc(O)c2)cc1`, the call was inactive.
